Results published in PubChem BioAssay AID1159580 (chemical genetic matrix, 2015).
About 2,000 (36%) of roughly 5,500 compounds were called active. Inconclusive results (about 18%) are left out. Cut-off read from the data, not from the text of the source: active = normalized growth mostly below about 0.91 (no sharp cut-off); inconclusive = no clear call, values can overlap the other calls; inactive = mostly above about 0.92. The list shows a part of the results.

Experiment: chemical genetic growth profiling, strain panel (AID 1159580);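 note: tested at 20 µM; growth read once vehicle control cultures reached saturation at 30 °C; 1 = growth at the plate median or of vehicle wells; lower values mean less growth of the strain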
Conditions: S. cerevisiae deletion strains, growth OD
[1] = locus YAL040C, strain CLN3, hits give low values
[2] = locus YDR150W, strain NUM1, hits give low values
[3] = locus YDR363W, strain ESC2, hits give low values
[4] = locus YER002W, strain NOP16, hits give low values
[5] = locus YGR078C, strain PAC10, hits give low values
[6] = locus YNL128W, strain TEP1, hits give low values
[7] = locus YNL175C, strain NOP13, hits give low values
[8] = locus YNL197C, strain WHI3, hits give low values
[9] = locus YNL224C, strain SQS1, hits give low values
[10] = locus YNL322C, strain KRE1, hits give low values
[11] = locus YOR083W, strain WHI5 (second series), hits give low values
[12] = locus YCL061C, strain MRC1 (second series), hits give low values
[13] = locus YMR307W, strain GAS1, hits give low values
[14] = locus YNL153C, strain GIM3, hits give low values

Measured: normalized growth

C[N+](C)(C)CC=O
inactive: [1] 0.989 | [2] 1.01 | [3] 0.979 | [4] 0.989 | [5] 1.01 | locus YJR075W, strain HOC1, hits give low values 0.999 | [6] 0.981 | [7] 1 | [8] 1.04 | [9] 0.993 | [10] 0.994 | [11] 1.06 | locus YPL055C, strain LGE1, hits give low values 1.03

C/C=C(/C)C(=O)O[C@H]1C(C)=C2[C@H]([C@@H]1OC(=O)CCCCCCC)[C@@](C)(OC(C)=O)C[C@H](OC(=O)CCC)[C@@]1(O)[C@H]2OC(=O)[C@@]1(C)O
inactive: [1] 1 | [12] 0.995 | [2] 1.01 | [3] 1.02 | [4] 1.01 | [5] 0.995 | locus YGR229C, strain SMI1, hits give low values 1.05 | locus YMR263W, strain SAP30, hits give low values 0.995 | [13] 0.968 | [6] 1.03 | [7] 1.02 | [8] 0.984 | [9] 0.988 | [11] 1

CCCCCC(CC(=O)NO)C(=O)NC(C(=O)N1CCCC1CO)C(C)C (stereo not drawn)
inactive: [1] 0.97 | [12] 0.995 | [3] 1.06 | [4] 0.971 | [5] 0.976 | [14] 0.976 | [7] 0.96 | [8] 0.987 | [9] 1.01 | [10] 1.01 | [11] 0.964 | locus YPL241C, strain CIN2, hits give low values 0.97

COC(=O)C[C@H]1C(C)(C)C(OC(C)=O)[C@]2(O)C=C3C4CC(=O)O[C@@H](c5ccoc5)[C@]4(C)CCC3[C@@]1(C)C2=O (stereo partly drawn)
inactive: locus YBR021W, strain FUR4, hits give low values 0.996 | locus YBR229C, strain ROT2, hits give low values 1 | locus YCL029C, strain bik1, hits give low values 1.01 | locus YDL035C, strain GPR1, hits give low values 1 | locus YDL074C, strain BRE1, hits give low values 1 | locus YDL101C, strain DUN1, hits give low values 1.01 | locus YDL134C, strain PPH21, hits give low values 1.02 | locus YDL185W, strain tfp1, hits give low values 1.02 | locus YDL192W, strain arf1, hits give low values 1 | locus YDR101C, strain arx1, hits give low values 1.01 | locus YDR162C, strain NBP2, hits give low values 1.01 | locus YDR318W, strain mcm21, hits give low values 1.01 | locus YDR388W, hits give low values 1 | locus YDR502C, strain sam2, hits give low values 1.02 | locus YER110C, hits give low values 1 | locus YER155C, strain BEM2, hits give low values 1 | locus YER167W, strain BCK2, hits give low values 1.01 | locus YGL078C, strain dbp3, hits give low values 1.02 | locus YGL086W, strain mad1, hits give low values 1 | locus YGL248W, strain PDE1, hits give low values 1 | locus YGR135W, strain pre9, hits give low values 1.02 | locus YGR252W, strain gcn5, hits give low values 0.975 | locus YHR030C, strain SLT2, hits give low values 1.01 | locus YHR079C, strain IRE1 (second series), hits give low values 1.02 | locus YHR094C, strain hxt1, hits give low values 1.01 | locus YHR129C, strain ARP1, hits give low values 1 | locus YHR200W, strain rpn10, hits give low values 1.01 | locus YIL066C, strain RNR3, hits give low values 0.997 | locus YIL073C, strain SPO22, hits give low values 1.06 | locus YIL125W, strain kgd1, hits give low values 1.01 | locus YIR030C, strain dcg1, hits give low values 1 | locus YJL095W, strain BCK1, hits give low values 1.03 | locus YJL134W, strain LCB3, hits give low values 1 | locus YJL168C, strain set2, hits give low values 1.01 | locus YJL187C, strain SWE1 (second series), hits give low values 1.02 | locus YKL009W, strain mrt4, hits give low values 0.992 | locus YKL068W, hits give low values 1.01 | locus YKL085W, strain MDH1 (second series), hits give low values 1.01 | locus YKL085W, strain MDH1, hits give low values 1.01 | locus YKR001C, strain vps1, hits give low values 1.01 | locus YLR039C, strain RIC1, hits give low values 1.02 | locus YLR058C, strain SHM2, hits give low values 1 | locus YLR102C, strain apc9, hits give low values 1.01 | locus YLR268W, strain sec22, hits give low values 1.01 | locus YLR330W, strain CHS5, hits give low values 1.01 | locus YLR371W, strain rom2, hits give low values 1.01 | locus YLR418C, strain cdc73, hits give low values 1.03 | locus YML016C, strain PPZ1, hits give low values 0.999 | locus YML032C, strain rad52, hits give low values 1.01 | locus YML124C, strain tub3, hits give low values 1.01 | locus YMR078C, strain ctf18, hits give low values 1.01 | locus YMR223W, strain ubp8, hits give low values 1.01 | [13] 1.04 | locus YNL067W, strain RPL9B, hits give low values 1.02 | [14] 1.02 | locus YNL233W, strain BNI4, hits give low values 1.02 | locus YNL250W, strain rad50, hits give low values 1.01 | locus YNL271C, strain bni1, hits give low values 1.01 | locus YNL298W, strain CLA4, hits give low values 1 | locus YNL307C, strain MCK1, hits give low values 1.01 | locus YNR052C, strain pop2, hits give low values 1.01 | locus YOL012C, strain htz1 0.877 | locus YOL147C, strain pex11, hits give low values 1.01 | locus YOR061W, strain CKA2, hits give low values 0.997 | locus YOR069W, strain VPS5, hits give low values 1 | locus YOR136W, strain idh2, hits give low values 1.02 | locus YOR144C, strain elg1, hits give low values 1 | locus YOR184W, strain ser1, hits give low values 0.999 | locus YOR316C, strain cot1, hits give low values 1.01 | locus YPR119W, strain clb2, hits give low values 1.02 | locus YPR141C, strain kar3, hits give low values 1.01 | locus YPR163C, strain tif3, hits give low values 1.01 | locus YPR167C, strain met16, hits give low values 1.01 | strain wtn01, hits give low values 0.991
